Experimental data taken from the supplement of paper PMC11634586.
Where a name gives a salt, the structure may show the parent alone. Unmarked numbers belong to inactive results.

System: NCI-H1688
Test: inhibition of cell viability relative to untreated control (fraction); higher = stronger growth inhibition, active = 0.5 or more
Conditions: 30 µM; 24 h
Protocol: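 Natural product library (TargetMol, 640 compounds) screened on NCI-H1688 SCLC cells at 30 µM for 24 h; viability by CCK-8 absorbance at 450 nm, normalised to untreated control and expressed as inhibition rate (fraction). Compounds with >50% reduction in viability were selected as hits.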

SMILES	inhibition of cell viability
N[C@@H]1CONC1=O [D-Cycloserine]	0.0589
C[C@@H]1O[C@@H](OC[C@H]2O[C@@H](Oc3c(-c4ccc(OCCO)c(OCCO)c4)oc4cc(OCCO)cc(O)c4c3=O)[C@H](O)[C@@H](O)[C@@H]2O)[C@H](O)[C@H](O)[C@H]1O [Troxerutin]	-0.145
COc1ccc(-c2cc(=O)c3c(O)c(OC)c(O[C@@H]4O[C@H](CO[C@@H]5O[C@@H](C)[C@H](O)[C@@H](O)[C@H]5O)[C@@H](O)[C@H](O)[C@H]4O)cc3o2)cc1 [Pectolinarin]	0.194
NC(=O)CC[C@H](N)C(=O)O [L-Glutamine]	-0.0181
CCc1c2c(nc3ccc(OC(=O)N4CCC(N5CCCCC5)CC4)cc13)-c1cc3c(c(=O)n1C2)COC(=O)[C@]3(O)CC [Irinotecan]	0.684 (active)
NC(=O)c1cccnc1 [Nicotinamide]	0.0846
Cc1c(C(=O)NCCO)[n+]([O-])c2ccccc2[n+]1[O-] [Olaquindox]	0.00372
C=C1C[C@@]23CC[C@H]4[C@@](C)(CCC[C@@]4(C)C(=O)O[C@@H]4O[C@H](CO)[C@@H](O)[C@H](O)[C@H]4O)[C@@H]2CC[C@]1(O[C@@H]1O[C@H](CO)[C@@H](O)[C@H](O)[C@H]1O[C@@H]1O[C@H](CO)[C@@H](O)[C@H](O)[C@H]1O)C3 [Stevioside]	-0.031
O=C1O[C@H]([C@H](O)CO)C([O-])=C1O.[Na+] [Sodium erythorbate]	0.0513
CC(C)=CC[C@@H](O)C1=CC(=O)c2c(O)ccc(O)c2C1=O [Shikonin]	0.956 (active)
COc1ccc(/C=C/C(=O)O)cc1O [Isoferulic acid]	-0.0461
COc1cc(/C=C/C(=O)O)cc(OC)c1OC [3,4,5-Trimethoxycinnamic acid]	0.124
C[C@@H]1CC[C@@]2(OC1)O[C@H]1C[C@H]3[C@@H]4CC=C5C[C@@H](O)CC[C@]5(C)[C@H]4CC[C@]3(C)[C@H]1[C@@H]2C [Diosgenin]	-0.279
Cc1cccc2c3c(ccc12)C1=C(C(=O)C3=O)[C@@H](C)CO1 [Dihydrotanshinone I]	0.992 (active)
C=C[C@@]1(C)CC(=O)[C@]2(O)[C@@]3(C)[C@@H](O)CCC(C)(C)[C@@H]3[C@H](O)[C@H](OC(C)=O)[C@@]2(C)O1 [Forskolin]	0.166
O=C(/C=C/c1ccc(O)cc1)c1ccc(O)cc1O [Isoliquiritigenin]	0.485
CC1=CC(=O)c2ccccc2C1=O [Menadione]	0.979 (active)
CC(=O)N[C@H]1[C@H]([C@H](O)[C@H](O)CO)OC(O)(C(=O)O)C[C@@H]1O (stereo not given in full) [N-Acetylneuraminic acid]	-0.0072
CC[C@]1(O)C[C@H]2CN(CCc3c([nH]c4ccccc34)[C@@](C(=O)OC)(c3cc4c(cc3OC)N(C=O)[C@H]3[C@@](O)(C(=O)OC)[C@H](OC(C)=O)[C@]5(CC)C=CCN6CC[C@]43[C@@H]65)C2)C1 [Vincristine sulfate]	0.847 (active)
C[C@H]1O[C@H](O[C@H]2[C@H](O)[C@@H](O)[C@@H](O[C@H]3[C@H](O)[C@@H](O)C(O)O[C@@H]3CO)O[C@@H]2CO)[C@H](O)[C@@H](O)[C@@H]1N[C@H]1C=C(CO)[C@@H](O)[C@H](O)[C@H]1O (stereo not given in full) [Acarbose]	-0.208

SMILES	inhibition of cell viability
O=C(O)C(O)Cc1ccc(O)c(O)c1 (stereo not given) [Sodium Danshensu]	-0.0463
CCCCCCCCCCCCCCCCCCCCCCCCCCCCCCO	0.22
CC1(C)CCC[C@](C)([C@H]2CC[C@]3(C)[C@@H]2[C@H](O)C[C@@H]2[C@@]4(C)CC[C@H](O)C(C)(C)[C@@H]4CC[C@]23C)O1 [Panaxadiol]	-0.0255
C[C@H]1O[C@@H](O[C@H]2[C@@H](O)C[C@H](O[C@H]3[C@@H](O)C[C@H](O[C@H]4CC[C@@]5(C)[C@H](CC[C@@H]6[C@@H]5CC[C@]5(C)[C@@H](C7=CC(=O)OC7)CC[C@]65O)C4)O[C@@H]3C)O[C@@H]2C)C[C@H](O)[C@@H]1O [Digitoxin]	0.981 (active)
O=C(/C=C/c1ccc(O)c2oc(-c3ccc(O)c(O)c3)cc12)O[C@H](Cc1ccc(O)c(O)c1)C(=O)O [Salvianolic Acid C]	0.0822
C=C1CC[C@H]2O[C@]2(C)CC[C@@H]2[C@@H]1CC2(C)C [Caryophyllene oxide]	-0.0678
Nc1ncnc2c1ncn2[C@@H]1O[C@H](COP(=O)(O)O)[C@@H](O)[C@H]1O [Adenosine 5'-monophosphate]	-0.0048
CC1(C)CC[C@]2(C(=O)O)CC[C@]3(C)C(=CC[C@@H]4[C@@]5(C)CC[C@H](O)C(C)(C)[C@@H]5CC[C@]43C)[C@@H]2C1 [Oleanolic Acid]	0.0195
O=c1ccc2cc(O)c(O)cc2o1 [Esculetin]	0.643 (active)
CC(C)(S)[C@@H](N)C(=O)O [Artamine]	0.0772
C[C@@H]1O[C@@H](OC[C@H]2O[C@@H](Oc3c(-c4ccc(O)c(O)c4)oc4cc(O)cc(O)c4c3=O)[C@H](O)[C@@H](O)[C@@H]2O)[C@H](O)[C@H](O)[C@H]1O [Rutin]	0.272
O=C[C@H](NS(=O)(=O)O)[C@@H](O)[C@H](O)[C@H](O)CO [N-Sulfo-glucosamine sodium salt]	0.162
O=C(O)CCCCCCCC(=O)O [Azelaic acid]	0.133
O=C(O)c1cc(O)c(O)c(O)c1 [Gallic acid]	0.44
Cc1nc(C)c(C)nc1C [Ligustrazine hydrochloride]	-0.157
C=C1CC[C@@H]2[C@](C)(CO)[C@H](O)CC[C@@]2(C)[C@H]1C/C=C1\C=COC1=O [Dehydroandrographolide]	0.14
CC(=O)O[C@@]12CO[C@@H]1C[C@H](O)[C@@]1(C)C(=O)[C@H](O)C3=C(C)[C@@H](OC(=O)[C@H](O)[C@@H](NC(=O)OC(C)(C)C)c4ccccc4)C[C@@](O)([C@@H](OC(=O)c4ccccc4)[C@H]21)C3(C)C [Docetaxel trihydrate]	0.635 (active)
CNC[C@@H](O)c1ccc(O)c(O)c1 [L-Adrenaline]	0.0228
O=C(O)c1cccnc1 [Nicotinic acid]	0.0212
OCc1ccccc1O[C@@H]1O[C@H](CO)[C@@H](O)[C@H](O)[C@H]1O	-0.21
